Records with an inconclusive call do not appear. Active and inactive are the calls of the source. Unless noted, calls come from the whole dose curve; as a rule, active = well fitted curve in the direction sought with a large enough effect; inconclusive = small, poorly fitted or top-dose-only effect, or another doubt; inactive = no such curve, though single readings can be large; an effect the other way counts as inactive or inconclusive.
How the values were obtained:
[1] = AP1 Signaling Pathway (AID 357; active = well fitted curve in either direction with a large enough effect, not every such curve was filed as active;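 note: ME-180 reporter cells stimulated with EGF at its EC50 level; % is set by controls: 0 for no effect and ±100 for the full control effect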); details: ME-180 AP-1-bla reporter, EGF-induced, beta-lactamase ratio, 5 h; at 38 µM (top of the series)
In short: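 Cells are seeded overnight, exposed to compound titrations and an EC50 level of EGF for 5 hours at 37 °C, then loaded with CCF4 dye for 2.5 hours. Beta-lactamase activity under the AP-1 element is read as a blue/green ratio.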

[2] = NFAT Signaling Pathway (AID 444; active = well fitted curve in either direction with a large enough effect, not every such curve was filed as active;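 note: carbachol stimulus at about its EC50 of 1 µM final; % is set by controls: 0 for no effect and ±100 for the full control effect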); details: Jurkat NFAT-bla M1, carbachol, beta-lactamase ratio, 5 h; at 38 µM (top of the series)
In short: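 Jurkat cells carrying an NFAT-driven β-lactamase reporter and co-transfected muscarinic M1 receptor were treated with compound plus carbachol (1 uM final, an EC50 level) for 5 h at 37 °C. CCF4 loading followed for 1 h at RT; 460/530 nm ratio gave %activity.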

[3] = Stat Signaling Pathway (AID 446; active = well fitted curve in either direction with a large enough effect, not every such curve was filed as active;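 note: ME-180 cervical cancer cells given 40 pM IL-6 alongside compound; SIE-controlled beta-lactamase reporter measured as 460/530 nm FRET emission ratio; % is set by controls: 0 for no effect and ±100 for the full control effect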); details: ME-180 SIE beta-lactamase reporter, IL-6 stimulated, 5 h; at 38 µM (top of the series)
In short: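 Screening format detects activators and inhibitors alike: ME-180 SIE-bla cells stimulated at 40 pM IL-6 for 5 hrs with compound, then dual-emission beta-lactamase read at 405 nm excitation.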

[4] = target: Glucocorticoid receptor (Homo sapiens) (UniProt P04150); assay: GR-GFP Redistribution (AID 450;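 active = compounds whose dose series gives a full or clear partial fitted curve of increased nuclear translocation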; note: potency is the fitted concentration of half-maximal effect); details: U2OS GR-GFP nuclear translocation, laser cytometry, 2 h
Glucocorticoid receptor (Homo sapiens), sequence (P04150 whole entry, looked up, the tested form may be a part): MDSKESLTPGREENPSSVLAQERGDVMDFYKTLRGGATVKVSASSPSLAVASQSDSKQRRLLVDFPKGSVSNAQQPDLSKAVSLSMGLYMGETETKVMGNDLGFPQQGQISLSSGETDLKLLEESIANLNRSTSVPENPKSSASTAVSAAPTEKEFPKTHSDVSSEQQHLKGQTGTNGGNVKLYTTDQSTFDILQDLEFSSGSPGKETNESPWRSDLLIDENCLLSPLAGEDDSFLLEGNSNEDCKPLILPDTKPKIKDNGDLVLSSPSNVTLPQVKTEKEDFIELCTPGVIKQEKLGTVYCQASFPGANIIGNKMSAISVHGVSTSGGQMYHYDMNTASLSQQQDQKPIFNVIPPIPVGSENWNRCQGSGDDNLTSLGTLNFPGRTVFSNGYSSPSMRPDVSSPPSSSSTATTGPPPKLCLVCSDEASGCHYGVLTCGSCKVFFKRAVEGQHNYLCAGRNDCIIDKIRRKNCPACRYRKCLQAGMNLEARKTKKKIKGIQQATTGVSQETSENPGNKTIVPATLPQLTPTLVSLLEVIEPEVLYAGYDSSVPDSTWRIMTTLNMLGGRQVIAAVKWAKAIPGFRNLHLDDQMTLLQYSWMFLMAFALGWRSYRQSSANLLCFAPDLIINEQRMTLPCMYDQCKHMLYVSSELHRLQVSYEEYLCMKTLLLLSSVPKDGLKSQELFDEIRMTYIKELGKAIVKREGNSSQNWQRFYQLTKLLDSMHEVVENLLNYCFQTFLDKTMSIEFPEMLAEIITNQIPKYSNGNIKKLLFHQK

[5] = target: Glucocorticoid receptor (Homo sapiens) (UniProt P04150); assay: GR-EFC Redistribution (AID 451; calls by dose curve; note: potency is the fitted concentration of half-maximal effect); details: CHO-K1 GR-EFC translocation, beta-gal luminescence, 2 h
In short: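 CHO-K1 cells stably expressing nuclear-localized β-gal enzyme acceptor and GR fused C-terminally to the enzyme donor fragment; ligand-driven nuclear translocation restores β-gal by complementation. Compounds titrated up to 46 uM final, 2 h at 37 °C; luminescence read.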

[6] = target: Mitogen-activated protein kinase 10 (Mus musculus) (UniProt Q61831); assay: JNK3 AlphaScreen Assay (AID 530; active = well fitted curve in either direction with a large enough effect, not every such curve was filed as active;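 note: kinase came from lysate of stimulated human HepG2 cells; signal reports phosphorylation of biotinylated GST-cJun 1-79 at Ser73 with 10 µM ATP; % is set by controls: 0 for no effect and ±100 for the full control effect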)
In short: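 Inhibitors reduce antibody binding to phosphorylated biotin-cJun, lowering AlphaScreen luminescence. Lysates from HepG2 cells pre-activated by IL-1beta plus TNF-alpha supplied JNK3; compounds were titrated.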

[7] = target: 3',5'-cyclic-AMP phosphodiesterase 4B (Homo sapiens) (UniProt Q07343); assay: qHTS Assay for Inhibitors of PDE-IV (AID 607; active = well fitted activation curve with a large enough effect in the main read-out, with a control signal flat, not every such curve was filed as active; note: % of control where 0% means no effect)
3',5'-cyclic-AMP phosphodiesterase 4B (Homo sapiens), sequence (Q07343 whole entry, looked up): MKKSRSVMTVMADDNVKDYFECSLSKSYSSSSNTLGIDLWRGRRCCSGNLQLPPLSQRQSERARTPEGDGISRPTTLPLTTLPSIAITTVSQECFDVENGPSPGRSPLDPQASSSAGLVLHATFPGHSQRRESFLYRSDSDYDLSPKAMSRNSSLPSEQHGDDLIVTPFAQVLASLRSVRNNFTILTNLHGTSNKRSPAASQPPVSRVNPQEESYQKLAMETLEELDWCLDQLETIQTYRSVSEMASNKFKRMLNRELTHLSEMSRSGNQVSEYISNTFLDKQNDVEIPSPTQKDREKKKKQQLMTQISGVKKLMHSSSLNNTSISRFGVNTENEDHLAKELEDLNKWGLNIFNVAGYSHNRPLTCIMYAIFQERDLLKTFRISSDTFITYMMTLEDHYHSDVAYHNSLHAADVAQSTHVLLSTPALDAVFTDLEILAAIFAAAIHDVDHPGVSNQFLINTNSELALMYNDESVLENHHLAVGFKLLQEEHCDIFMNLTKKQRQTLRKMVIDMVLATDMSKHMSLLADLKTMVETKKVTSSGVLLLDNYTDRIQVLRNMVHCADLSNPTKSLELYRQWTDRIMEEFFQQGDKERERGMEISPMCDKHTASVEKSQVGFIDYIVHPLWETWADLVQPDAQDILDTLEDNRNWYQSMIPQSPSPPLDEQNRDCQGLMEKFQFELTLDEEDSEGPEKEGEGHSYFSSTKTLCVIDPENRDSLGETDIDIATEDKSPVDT
In short: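 The readout is membrane depolarisation from a cAMP-sensing CNG channel, detected with a potential dye at ex 535/em 590. Cells were HEK293-derived (endogenous PDE-IV) at 1000 cells/well, titrated up to 22.9 uM final.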

[8] = target: Guanine nucleotide-binding protein G(i) subunit alpha-1 (Homo sapiens) (UniProt P63096); assay: qHTS Assay for Inhibitors of RGS12 GoLoco Motif Activity (Green Fluorophore) (AID 879);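 note: 0% = labeled peptide with Gαi1 and full inhibition = labeled peptide alone without protein; negative values mean loss of peptide binding seen as reduced polarization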
Guanine nucleotide-binding protein G(i) subunit alpha-1 (Homo sapiens), sequence (P63096 whole entry, looked up): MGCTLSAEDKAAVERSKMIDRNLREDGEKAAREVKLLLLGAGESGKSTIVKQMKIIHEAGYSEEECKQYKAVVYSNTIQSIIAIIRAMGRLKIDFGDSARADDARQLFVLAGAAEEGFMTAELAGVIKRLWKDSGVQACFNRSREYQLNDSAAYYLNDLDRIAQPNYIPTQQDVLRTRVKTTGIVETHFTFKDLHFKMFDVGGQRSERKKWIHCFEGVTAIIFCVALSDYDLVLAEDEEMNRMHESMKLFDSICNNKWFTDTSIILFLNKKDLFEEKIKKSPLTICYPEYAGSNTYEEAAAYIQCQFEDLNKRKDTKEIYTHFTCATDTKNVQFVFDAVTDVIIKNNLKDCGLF
In short: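 Fluorescence polarization assay: 50 nM Gαi1 with 10 nM FITC-labeled RGS12 GoLoco peptide in 10 mM Tris pH 7.5, 150 mM NaCl, 0.1 mM GDP, 0.05% NP40, 10 min at room temperature with compound.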

[9] = qHTS Assay for Identification of Small Molecule Agonists for Thrombopoietin (TPO) Signaling Pathway (AID 917); note: % is set by controls: 0 for no effect and ±100 for the full control effect
In short: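 IL-3-dependent murine pro-B Ba/F3 cells, stably transfected with human TPO receptor and GpIIb-promoter luciferase, are incubated 24 hrs at 37 C with test compound and 26 pM TPO; luciferase signal is read after 10 min at room temperature.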

[10] = target: Muscarinic acetylcholine receptor M1 (Rattus norvegicus) (UniProt P08482); assay: qHTS Assay for Antagonists of Acetylcholine Muscarinic M1 Receptor: Measurement of IP-One Response (AID 944); note: nearly all actives have a fitted effect of over 75% in size
Muscarinic acetylcholine receptor M1 (Rattus norvegicus), sequence (P08482 whole entry, looked up): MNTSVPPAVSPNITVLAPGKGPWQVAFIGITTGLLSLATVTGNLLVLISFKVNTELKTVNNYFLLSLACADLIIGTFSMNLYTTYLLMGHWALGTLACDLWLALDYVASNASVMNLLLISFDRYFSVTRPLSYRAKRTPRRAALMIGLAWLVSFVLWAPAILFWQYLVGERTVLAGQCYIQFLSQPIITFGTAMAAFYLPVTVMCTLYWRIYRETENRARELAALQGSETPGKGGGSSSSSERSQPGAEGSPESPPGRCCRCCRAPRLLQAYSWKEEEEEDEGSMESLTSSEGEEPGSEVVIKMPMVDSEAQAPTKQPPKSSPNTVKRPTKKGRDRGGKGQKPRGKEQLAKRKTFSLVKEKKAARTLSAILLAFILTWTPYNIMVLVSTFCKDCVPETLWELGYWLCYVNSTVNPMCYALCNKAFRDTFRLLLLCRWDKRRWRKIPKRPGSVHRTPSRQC
In short: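 M1-CHO (rat), 2000 cells/well, overnight recovery; cpd 10 min; carbachol EC80 (200 nM), 30 min, HEPES buffer + 50 mM LiCl pH 7.4; IP-One HTRF, Ex 337, Em 620/665 nm.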

[11] = target: Pyruvate kinase (Leishmania mexicana) (UniProt Q27686); assay: qHTS Validation Assay for Inhibitors of Leishmania Mexicana Pyruvate Kinase (AID 945);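 note: 0% = DMSO only neutral control wells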
Pyruvate kinase (Leishmania mexicana), sequence (Q27686 2-499 E452W): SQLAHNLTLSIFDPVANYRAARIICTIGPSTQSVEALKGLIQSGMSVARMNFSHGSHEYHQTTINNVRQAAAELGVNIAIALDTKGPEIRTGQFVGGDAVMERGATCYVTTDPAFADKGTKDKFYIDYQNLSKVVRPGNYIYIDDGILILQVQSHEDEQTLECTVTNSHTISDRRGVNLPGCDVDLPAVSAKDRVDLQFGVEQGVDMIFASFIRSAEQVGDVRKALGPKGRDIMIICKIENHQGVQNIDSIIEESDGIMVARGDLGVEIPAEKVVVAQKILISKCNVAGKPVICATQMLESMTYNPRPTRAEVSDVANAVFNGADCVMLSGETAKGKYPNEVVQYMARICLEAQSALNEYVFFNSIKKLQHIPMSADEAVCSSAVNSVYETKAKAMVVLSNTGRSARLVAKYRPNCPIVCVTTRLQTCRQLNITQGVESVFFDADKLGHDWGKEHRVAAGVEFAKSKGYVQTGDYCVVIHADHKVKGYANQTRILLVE
In short: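 Luminescent ATP detection (PKLight) after a 1 h room-temperature reaction of 0.2 nM LmPYK E451W mutant with 0.5 mM PEP and 0.1 mM ADP at pH 7.2. Activity is normalized to DMSO-only control wells.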

[12] = target: Pyruvate kinase PKM (Homo sapiens) (UniProt P14618); assay: qHTS Assay for Activators of Human Muscle Pyruvate Kinase (AID 954; active = well fitted curve in the direction sought with a large enough effect, not every such curve was filed as active;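 note: 0% = uninhibited enzyme and -100% = no enzyme or full thiadiazolimine inhibition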)
Pyruvate kinase PKM (Homo sapiens), sequence (P14618 whole entry, looked up): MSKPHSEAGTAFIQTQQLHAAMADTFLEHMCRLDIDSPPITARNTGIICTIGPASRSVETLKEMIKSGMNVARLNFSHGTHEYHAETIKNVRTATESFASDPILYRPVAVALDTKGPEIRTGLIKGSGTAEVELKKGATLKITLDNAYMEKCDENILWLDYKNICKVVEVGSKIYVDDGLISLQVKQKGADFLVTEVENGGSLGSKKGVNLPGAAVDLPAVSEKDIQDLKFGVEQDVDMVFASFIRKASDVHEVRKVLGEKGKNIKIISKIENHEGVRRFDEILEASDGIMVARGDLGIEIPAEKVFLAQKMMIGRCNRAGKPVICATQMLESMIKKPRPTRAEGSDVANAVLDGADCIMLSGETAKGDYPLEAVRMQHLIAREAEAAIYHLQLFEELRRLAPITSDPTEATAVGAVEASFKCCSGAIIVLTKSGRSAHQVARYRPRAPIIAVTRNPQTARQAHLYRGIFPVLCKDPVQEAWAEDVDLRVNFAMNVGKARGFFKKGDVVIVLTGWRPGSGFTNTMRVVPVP
In short: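 Reaction: 0.1 nM purified PKM2 with 0.5 mM phosphoenolpyruvate and 0.1 mM ADP, room temperature, 1 h. Readout: luciferase-based ATP luminescence after stop reagent. Activators judged against a 0.3 nM enzyme column.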

[13] = target: alpha-glucosidase (Oryza sativa, rice) (UniProt Q653V4); assay: Counterscreen for Glucocerebrosidase Inhibitors: qHTS Assay for Rice alpha-Glucosidase at pH 5.0 (AID 997);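 note: 0% = full activity with enzyme and -100% = basal without enzyme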
In short: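 Rice alpha-glucosidase (4 nM final) with 400 uM 4-methylumbelliferyl-alpha-D-glucopyranoside in citrate buffer pH 5.0, 20 min at room temperature, stopped at pH 10; fluorescence 365/440 nm, compounds 0.7 nM–77 uM, AC50 from Hill fits.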

[14] = qHTS Assay for Lipid Storage Modulators (AID 1519; calls by dose curve); details: Drosophila S3 cells, BODIPY lipid droplet/cell ratio, laser cytometry, cells loaded with oleic acid; for activity change, negative = inhibition: at 57.5 µM (top of the series)
In short: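 Cells seeded at 5,000 per well were treated with compounds over a concentration series and loaded with oleic acid (400 uM, as added). Lipid droplet fluorescence (488 nm excitation, 500-530 nm channel) was read by laser-scanning cytometry and normalized to 20 uM Triacsin C.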

[15] = target: Ubiquitin carboxyl-terminal hydrolase 1 (Homo sapiens) (UniProt O94782); assay: Inhibitors of USP1/UAF1: Pilot qHTS (AID 504865);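 note: rhodamine fluorescence freed from ubiquitin-rhodamine substrate followed over time; top concentration of the series differs between compounds; % is set by controls: 0 for no effect and ±100 for the full control effect; nearly all actives have a fitted effect of over 35% in size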
In short: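 Enzyme-free wells gave the negative control, while test wells held 1nM USP1/UAF1 preincubated with compound for 15 min at room temperature. Ub-Rho at 150nM final started the reaction, and fluorescence at 480/540 nm was recorded kinetically.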

[16] = target: DNA dC->dU-editing enzyme APOBEC-3G (Homo sapiens) (UniProt Q9HC16); assay: qHTS for inhibitors of Vif-A3G interactions: Validation (AID 588379); note: 0% is about no effect
DNA dC->dU-editing enzyme APOBEC-3G (Homo sapiens), sequence (Q9HC16 whole entry, looked up): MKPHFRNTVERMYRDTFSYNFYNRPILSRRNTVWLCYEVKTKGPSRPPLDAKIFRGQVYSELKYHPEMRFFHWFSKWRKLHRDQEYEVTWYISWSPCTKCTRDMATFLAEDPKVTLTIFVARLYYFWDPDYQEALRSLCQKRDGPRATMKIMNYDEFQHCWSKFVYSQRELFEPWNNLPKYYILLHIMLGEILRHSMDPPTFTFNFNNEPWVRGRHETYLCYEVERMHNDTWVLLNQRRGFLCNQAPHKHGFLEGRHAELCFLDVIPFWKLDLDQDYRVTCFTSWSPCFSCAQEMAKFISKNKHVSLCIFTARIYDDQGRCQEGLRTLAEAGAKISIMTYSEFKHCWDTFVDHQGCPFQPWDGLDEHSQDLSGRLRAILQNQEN
In short: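 HeLa cells stably expressing Vif and A3G-eYFP, 700 cells/well, incubated overnight at 37 deg C, then exposed to compound overnight at 37 deg C. Inhibition of Vif-mediated degradation read as increased yellow fluorescence (Ex 488/Em 500-530) by laser-scanning cytometry.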

[17] = test system: Zika virus NS2B-NS3 protease; assay: Primary screen GU AMC qHTS for Zika virus inhibitors (AID 1347154);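 note: 0% = no-inhibitor control and -100% = no-enzyme control; nearly all actives have a fitted effect of over 70% in size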
In short: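 Unlinked Zika NS2B hydrophilic domain/NS3 protease domain noncovalent complex (25 nM final) in 10 mM Tris-HCl pH 8.0, 0.01% Tween 20, with AMC peptide substrate. Fluorescence (ex 340, em 450 nm) change over 15 min, room temperature; percent inhibition fitted to 4-parameter Hill equation.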

[18] = Primary qHTS for small molecule stabilizers of the endoplasmic reticulum resident proteome: Secreted ER Calcium Modulated Protein (SERCaMP) assay (AID 1508630); note: % is set by controls: 0 for no effect and ±100 for the full control effect
In short: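 GLuc-SERCaMP-expressing SH-SY5Y cells, pretreated 16 h with compound, are challenged with thapsigargin to empty ER calcium stores; after 4 h, coelenterazine is added directly to the medium and luminescence is imaged.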

[19] = target: Cytochrome P450 1A2 (Homo sapiens) (UniProt P05177); assay: p450-cyp1a2 (AID 410; calls by dose curve;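 note: -100% = full effect of reference inhibitor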)
Cytochrome P450 1A2 (Homo sapiens), sequence (P05177 whole entry, looked up): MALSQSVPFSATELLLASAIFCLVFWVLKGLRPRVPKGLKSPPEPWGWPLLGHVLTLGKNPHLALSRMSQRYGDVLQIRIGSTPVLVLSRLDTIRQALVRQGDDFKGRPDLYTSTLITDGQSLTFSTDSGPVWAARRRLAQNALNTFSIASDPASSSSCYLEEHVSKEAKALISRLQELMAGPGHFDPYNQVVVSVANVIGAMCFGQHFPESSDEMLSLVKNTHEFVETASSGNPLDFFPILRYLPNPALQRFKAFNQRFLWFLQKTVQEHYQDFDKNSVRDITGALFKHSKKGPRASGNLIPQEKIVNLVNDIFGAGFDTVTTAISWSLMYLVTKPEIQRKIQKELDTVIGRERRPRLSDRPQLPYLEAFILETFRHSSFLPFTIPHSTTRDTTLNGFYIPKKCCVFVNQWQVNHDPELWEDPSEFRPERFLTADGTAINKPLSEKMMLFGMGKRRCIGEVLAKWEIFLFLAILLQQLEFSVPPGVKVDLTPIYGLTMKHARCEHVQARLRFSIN
In short: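 Luminescent readout of luciferin formed from Luciferin-ME by human CYP1A2; data normalized against complete inhibition by 57 uM furafylline. Enzyme 20nM, substrate 100uM at Km, 100mM KPO4 buffer, 60 min reaction at room temperature.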

[20] = target: Cytochrome P450 2C9 (Homo sapiens) (UniProt P11712); assay: qHTS Assay for Inhibitors and Substrates of Cytochrome P450 2C9 (AID 883); note: potency is the fitted concentration of half-maximal effect; nearly all actives have a fitted effect of over 60% in size
Cytochrome P450 2C9 (Homo sapiens), sequence (P11712 whole entry, looked up): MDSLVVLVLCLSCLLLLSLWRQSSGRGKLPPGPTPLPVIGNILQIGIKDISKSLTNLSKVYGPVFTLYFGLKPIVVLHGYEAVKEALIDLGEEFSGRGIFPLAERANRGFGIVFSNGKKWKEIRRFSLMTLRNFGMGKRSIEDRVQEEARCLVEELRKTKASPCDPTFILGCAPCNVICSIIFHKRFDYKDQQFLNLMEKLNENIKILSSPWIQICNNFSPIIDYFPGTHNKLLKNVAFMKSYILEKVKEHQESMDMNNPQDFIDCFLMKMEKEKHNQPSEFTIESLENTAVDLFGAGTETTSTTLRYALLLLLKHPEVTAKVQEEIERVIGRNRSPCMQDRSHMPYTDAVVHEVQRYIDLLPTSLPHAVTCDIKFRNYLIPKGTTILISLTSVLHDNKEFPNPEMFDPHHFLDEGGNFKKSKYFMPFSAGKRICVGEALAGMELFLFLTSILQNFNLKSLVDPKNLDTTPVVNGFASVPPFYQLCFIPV
In short: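 Human CYP2C9 (10nM) hydroxylated Luciferin-H (100uM, at its KM) to luciferin in 25mM KPO4. Compound was preincubated 10 min at 37C, then NADPH regeneration started a 60 min reaction at 37C. Luminescence was read after detection reagent, normalized to 57uM sulphaphenazole.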

[21] = qHTS Assay for Identification of Small Molecule Antagonists for NFkB Signaling Pathway (AID 895; active = well fitted inhibition curve with a large enough effect in the signal ratio, with a control signal flat, not every such curve was filed as active; the % refers to the signal ratio; note: % is set by controls: 0 for no effect and ±100 for the full control effect)
In short: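 NFkB-bla ME-180 cervical carcinoma cells with beta-lactamase reporter under NFkB response element; compounds added, then TNF alpha at 10 pM final (EC50), 5 h at 37 C. LiveBLAzer substrate 2 h, room temperature; emission 460/530 nm at 405 nm excitation.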

[22] = target: Muscarinic acetylcholine receptor M1 (Rattus norvegicus) (UniProt P08482); assay: qHTS Assay for Antagonists of Acetylcholine Muscarinic M1 Receptor: Kinetic Measurement of Intracellular Calcium Response (AID 943);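 note: Fluo-4 calcium signal as peak divided by basal fluorescence over 4 min; nearly all actives have a fitted effect of over 75% in size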
In short: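 Rat M1-CHO cells, 2000/well, overnight → Fluo-4 no-wash dye with probenecid, 1 h 37C → compound 10 min, room temp → basal read 6 s → carbachol EC80 (100 nM) → 4 min kinetic read; peak/basal.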

[23] = target: Alpha-galactosidase A (Homo sapiens) (UniProt P06280); assay: Counterscreen for Glucocerebrosidase Inhibitors: qHTS Assay for Human alpha-Galactosidase at pH 4.5 (AID 992); note: 0% is about no effect
In short: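 Concentration-response curves (0.7 nM to 77 uM final) were modeled with the Hill equation to give AC50. Reactions: 2 nM enzyme, 80 uM fluorogenic alpha-galactoside, pH 4.5 citric acid buffer, 20 min, room temperature.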

[24] = measured here: cell count channel max response
[25] = measured here: lipid channel max response

N[C@@H]1CCN(O)C1=O
inactive: activity change, negative = inhibition [1] 18.2% | activity change, negative = inhibition [2] 0.992% | activity, negative = inhibition [3] 21.4% | Potency [4] > 46 µM | Potency [5] > 46 µM | Potency [6] | Potency [7] | outcome [8] | Potency [9] | Potency [10] | Potency [11] | outcome [12] | outcome [13] | activity change, negative = inhibition [14] 4.58% | Potency [15] | Potency [16] | Potency [17] | Potency [18]
18.8%: max response [14, 24]
25.6%: max response [14, 25]

CC1=C(/C=C/C(=C/C=C/C(C)=C/C(=O)O)c2ccc(C)cc2)C(C)(C)CCC1
inactive: Potency [17] | Potency [18]

N[C@H](CCC(=O)N[C@H](CSN=O)C(=O)NCC(=O)O)C(=O)O
inactive: activity change, negative = inhibition [1] -9.57% | Potency [19] | activity change, negative = inhibition [2] 0.964% | activity, negative = inhibition [3] 14.7% | Potency [4] > 46 µM | Potency [5] > 46 µM | Potency [6] | Potency [7] | outcome [8] | Potency [21] | Potency [22] | Potency [11] | outcome [12] | outcome [23] | outcome [13] | activity change, negative = inhibition [14] 1.5% | Potency [16] | Potency [17] | Potency [18]
16.6%: max response [14, 25]
13.2%: max response [14, 24]
active: Potency [20] 5.01 µM

— PubChem BioAssay (NCATS)
